The results in this text go back to PubChem BioAssay (NCI).

This is part of a sample that, as a whole, favours compounds with a hit. Of some 83,000 tested, about 20% had one in any assay.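 Testing used 96-well plates and a 48-hour single-concentration exposure. Example: -40 means 40% of the starting cells died.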 Calls of active or inactive are those of the source. The calls were made as follows: active = growth percent below 10; inactive = the rest.

This test has as its system MDA-MB-468 breast. The experiment in a line: NCI-60 one-dose screen, 48 h (100 = growth as untreated, 0 = no growth, -100 = all killed). The settings on record: 10 µM unless noted.
`Cc1c2c(c(C)c3c1oc1cc(O)ccc13)C(=O)N(CCN1CCCCC1)C2=O`: the growth was 100% (inactive). Regarding `CCn1cc(C2NC(=O)c3ccccc3N2)c2cccc(C)c21` (stereo unspecified), the growth was 17.9% (inactive). In the case of `O=C1CC(C(F)(F)F)=NN1C(=O)c1nn(-c2ccc(Cl)cc2)cc1O`, the growth is 116% (inactive).

With `Cc1ccc(C(=O)NCCCNc2nccc(-n3ccc4cccnc43)n2)cc1`, the growth was 95.6% (inactive). Regarding `CCN1CCN(CC(=O)Nc2ccc(-c3cn4c(n3)sc3cc(Oc5ccnc(C(=O)NC)c5)ccc34)cc2)CC1`, the growth is 74.4% (inactive).

As for `O=C(O)c1cc([N+](=O)[O-])ccc1Oc1ccccc1`, the growth is 101% (inactive).

Take `CC(C)Oc1nc2c(c(=O)n(C)c(=O)n2C)n1C`: the growth is 109% (inactive). Regarding `FC(F)(F)C1=NNC(c2ccc3ccccc3c2)=NN1`, the growth is 108% (inactive).

As to `CC(O)c1cnc(/C=C2\SC(=S)N(Cc3ccccc3)C2=O)s1` (stereo unspecified), the growth was 13.8% (inactive). Take `Cc1cc(NCc2cc(Nc3ccnc4cc(Cl)ccc34)ccc2F)nc(N2CCCC2)n1`: the growth is -35.4% (active). As for `N#CC(Cc1cccc2ccccc12)c1cc2ccccc2[nH]1` (stereo unspecified), the growth is 93.2% (inactive). In the case of `O=C1CSC(c2ccccc2Cl)N1c1nnc(Cn2nnc3ccccc32)o1` (stereo unspecified) it was 82.7% (inactive); in that of `COc1ccc(OC)c([N+](=O)[O-])c1C=O`, 81.9% (inactive); in that of `COc1ccc(/C=C2\N=C(c3cccnc3)N(c3ccccc3)NC2=O)cc1`, 94.1% (inactive). As to `CCOC(=O)C(CCC(C)C)C(=O)OCC`, the growth is 105% (inactive). In the case of `O=C1CSC(c2cn(-c3ccccc3)nc2-c2ccc(Cl)cc2)N1c1ccccc1` (stereo unspecified) it was 104% (inactive).
